Data from PubChem BioAssay AID651789 (National Center for Advancing Translational Sciences (NCATS), 2012).
Results filed as inconclusive are left out. A call without a number means that no potency is given here. Active and inactive are the calls of the source. The call rests on the fitted dose curve; in most records, active means well fitted inhibition curve with a large enough effect; inconclusive means small, poorly fitted or top-dose-only effect; inactive means no such curve, though single readings can be large or run the other way.
Potency means the concentration at half of the fitted maximal effect.

Assay: Acumen qHTS Assay for Inhibitors of the mTORC1 Signaling Pathway in WT MEF Cells: Hit Validation; further: nearly all actives have a fitted effect of over 60% in size
Settings: Acumen imaging; series mostly up to 37.3 µM
Description: The mammalian target of rapamycin (mTOR) is an intracellular serine/threonine kinase Aberrant regulation of mTOR signaling plays a causative role in a number of human diseases, including cancer, benign tumors such as lymphangioleiomyomatosis (LAM) and Tuberous Sclerosis Complex (TSC), and metabolic diseases such as diabetes and obesity. This project aims to identify inhibitors of ribosomal protein S6 (rpS6) phosphorylation. The phosphorylation of rpS6 is a key event downstream of mTOR activation. The assay uses a phospho-specific antibody of phospho-rpS6 to detect inhibitors of mTOR activation. Mutations in the Tsc1 and Tsc2 genes are the underlying genetic lesions responsible for TSC, causing constitutive activation of the mTORC1 pathway and leading to profound effects on cell metabolism. Aberrant metabolism in cancer has recently received significant attention as a target to develop therapeutic agents in the treatment of cancer.1 As Tsc2-/- cells have lost the ability to respond to energy and growth factor deprivation, these cells are unable to properly down regulate cellular biosynthetic processes in response to metabolic stress, and are thus extremely sensitive to glucose deprivation-induced death.2 A central goal of this project is to explore the unique cell survival and metabolic properties of cells with Tsc1 or Tsc2 by screening for compounds that selectively target the Tsc2-/- MEFs by screening both Tsc2-/- and WT MEF cell lines. We hope to better understand these aspects of TSC physiology in order to exploit them for therapeutic benefit.
NIH Molecular Libraries Probe Production Centers Network [MLPCN]
NIH Chemical Genomics Center [NCGC]
Assay Submitter (PI): Blenis, John; Harvard University
For quantitative high throughput analysis of mTORC1 signaling, we developed a cell-based assay for immuno-fluorescence based detection of rpS6 phosphorylation on the Acumen Explorer that will be used a platform for the primary small molecule screen. Mouse embryonic fibroblasts (MEFs) are cultured in 1536-well plates using DMEM + 10% FBS. Twenty-four hrs after plating, test compounds (solubilized in DMSO) are delivered and incubated with the cells for 24 hrs at 37 degree Celsius. Following the incubation, media with compound is aspirated and the cells are fixed in 4% paraformaldehyde (PFA) containing PBS + 0.2% TX-100. Next, PFA is aspirated, cells are washed two times with PBS plus 0.2% TX-100 and the cells are blocked for 1 hr at room temperature (blocking buffer: LiCOR Blocking Buffer plus 0.2% TX-100). This is followed by aspiration and staining with Alexa-488 conjugated-phospho-rpS6 Ser235/236 antibody for 2 hours at room temperature (Cell Signaling Technology # 4803, 1:50 dilution in blocking buffer). Cells are washed two times with PBS plus 0.2% TX-100, and stained with 10 uM propidium iodide (PI) for 20-25 minutes for cell number measurement (1:500 dilution of Hoescht staining is also added for IN Cell imaging). The plates are scanned on the Acumen Explorer laser scanning instrument (TTP Labtech) using the 488nm laser for simultaneous excitation of the Alexa-488 and PI. […] Fluorescence emission from the PI stain is selected using a 575-640 nm band pass filter. The normalized phospho-S6 staining is calculated as the ratio of the integrated Alexa 488 intensity divided by the integrated PI intensity for the single concentration rapamycin control (7.5 nM) and DMSO columns. […] Inhibition of the pathway is defined based on the normalized phospho-S6 intensity in rapamycin treated cells. Active cells are defined as those with a normalized phospho-S6 staining above this threshold, and each treatment is reported as the % positive cells in the well, where thresholds are defined by selecting wells with the highest and lowest signal and differentiating between the % non-active and % active populations. In addition to the pathway specific phospho-S6 endpoint, the number of PI stained cells from the Acumen is recorded as a measure of cell viability. […]
For `Cn1ccc2c(OCC(=O)Nc3ccc(OC(F)(F)F)cc3)cccc2c1=O`, the Potency was “inactive”. In the case of `Cc1cn([C@H]2C[C@H](N=[N+]=[N-])[C@@H](CO)O2)c(=O)[nH]c1=O`, the Potency is reported as “inactive”. In the case of `Cc1cccc(N2CCN(c3ncnc4c3nc3n4CCCCC3)CC2C)c1` (stereo not given), the Potency is reported as 11.7 µM (active). With `COc1cc(C2CC(=O)Nc3cc4c(cc32)OCCO4)cc(Br)c1OC` (stereo not given) the Potency was 0.0521 µM (active). For `Cc1cc(OCC(=O)Nc2cc(-c3nc4ccccc4[nH]3)ccc2C)ccc1Cl`, the Potency was “inactive”. For `COc1cc(Cl)c(C)cc1NC(=O)C1CCN(c2nc3ccccc3n3cccc23)CC1`, the Potency was “inactive”. For `COc1ccccc1NC(=O)C1=C(C)Nc2nc(SCc3ccccc3)nn2C1c1cccs1` (stereo not given), the Potency was “inactive”. In the case of `Cn1nnnc1SCCCNCc1cc(Cl)ccc1OCc1ccc(F)cc1`, the Potency is reported as “inactive”. With `COc1cc2ncnc(Nc3ccc(F)c(Cl)c3)c2cc1OCCCN1CCOCC1` the Potency was “inactive”. In the case of `CCCCn1c(=N)n(CCOc2ccccc2OC)c2ccccc21`, the Potency is reported as 11.7 µM (active). With `Brc1ccc(Nc2c3c(nc4nncn24)CCC3)cc1` the Potency was “inactive”. With `COc1ccc(NC(=O)CSc2c3c(nc4ccccc24)CCC3)c(OC)c1` the Potency was “inactive”. With `O=C(Cn1c(=O)c2cccn2c2ccccc21)NCc1ccccc1F` the Potency was “inactive”. In the case of `Cc1nn(CC(=O)NCc2ccccc2Cl)c(=O)c2cccn12`, the Potency is reported as “inactive”. In the case of `O=C(Nc1ccc2nc(SCC(=O)N3CCCc4ccccc43)sc2c1)c1ccccc1F`, the Potency is reported as “inactive”. With `O=C(C1CCN(c2nc3ccccc3[nH]2)CC1)N1CCN(c2cccc(Cl)c2)CC1` the Potency was “inactive”. For `COc1ccc2c(c1)CC(C(=O)Nc1cc(Cl)ccc1C)CO2` (stereo not given), the Potency was “inactive”. For `COc1ccc(NC(=O)c2ccco2)cc1NC(=O)COc1ccccc1Cl`, the Potency was “inactive”. With `COc1ccc2c(CNCCc3cccs3)c(C(=O)O)n(Cc3ccc(F)cc3Cl)c2c1` the Potency was “inactive”. In the case of `O=S(=O)(NCC(c1ccco1)N1CCN(c2ccc(F)cc2)CC1)c1ccccc1` (stereo not given), the Potency is reported as “inactive”. For `Fc1ccc(Nc2nc3nonc3nc2Nc2cccc(C(F)(F)F)c2)cc1`, the Potency was 5.21 µM (active). In the case of `CCOC(=O)CSc1nc2cc3c(cc2c(=O)n1CCCCCC(=O)NCc1ccc2c(c1)OCO2)OCO3`, the Potency is reported as “inactive”. For `CCOCc1cc(CN2CCN(c3ccccc3OC)CC2)c(O)c2ncccc12`, the Potency was “inactive”. In the case of `CCc1ccc(CNc2ncc(-c3cccc(OC)c3)n2C)cc1`, the Potency is reported as “inactive”. With `O=C(Nc1ccc2oc(-c3ccc4ccccc4c3)nc2c1)c1cc(Br)ccc1Cl` the Potency was 13.1 µM (active). With `Cc1noc(/C=C/N(C)C)c1S(=O)(=O)N1CCCC(C(=O)Nc2ccc(F)cc2F)C1` (stereo not given) the Potency was 1.85 µM (active). For `COc1ccc2nc(NC(=O)c3nc(S(=O)(=O)Cc4ccccc4F)ncc3Cl)sc2c1`, the Potency was 13.1 µM (active). With `COc1ccc(Oc2nc3c(C)cccn3c(=O)c2/C=C(\C#N)c2nc3ccccc3[nH]2)cc1` the Potency was “inactive”. With `Cc1ccc([C@H]2Nc3ccc(S(=O)(=O)Nc4cccc(Cl)c4C)cc3[C@H]3C=CC[C@H]32)cc1` the Potency was “inactive”. For `O=C(CCn1cnc2onc(-c3ccc(F)cc3)c2c1=O)Nc1ccc(F)c(Cl)c1`, the Potency was “inactive”. With `O=C(NCc1ccc(Cl)cc1)C(=O)NCC(c1cccs1)S(=O)(=O)c1ccc(Cl)cc1` (stereo not given) the Potency was “inactive”. With `Cc1ccc(CN2C(=O)C(=O)c3cc(Br)cc(C)c32)cc1` the Potency was “inactive”. In the case of `Cc1ccc(-c2nn(C)c(=O)c3ccccc23)cc1S(=O)(=O)NCCCN(C)C`, the Potency is reported as “inactive”. With `Cc1cc(C)c(NC(=O)C2CCN(c3nc4ccccc4n4cccc34)CC2)c(C)c1` the Potency was “inactive”. With `CS(=O)(=O)CCNCc1ccc(-c2ccc3ncnc(Nc4ccc(OCc5cccc(F)c5)c(Cl)c4)c3c2)o1` the Potency was “inactive”. For `CN(C)c1ccc(Nc2nc3ccccc3n3nnnc23)cc1`, the Potency was “inactive”. For `Cc1ccc2sc(N(CCCN(C)C)C(=O)c3ccco3)nc2c1C`, the Potency was “inactive”. For `Cc1cc(C)c(NC(=O)c2sc3nc(C)cc(C)c3c2NC(=O)c2ccccc2)c(C)c1`, the Potency was “inactive”. In the case of `CC1C(=O)N2CCCc3cc(S(=O)(=O)Nc4ccc(Br)cc4F)cc1c32` (stereo not given), the Potency is reported as 2.07 µM (active). In the case of `C#Cc1cccc(Nc2ncnc3cc(OCCOC)c(OCCOC)cc23)c1`, the Potency is reported as “inactive”.
